Laboratory results as given in PubChem BioAssay (NCI).
The panel holds about 79,000 compounds, 15% with a hit somewhere; the sample as a whole holds those more often. Unmarked numbers belong to inactive results. Active and inactive are the calls of the source. Cut-off read from the data, not from the text of the source: active = growth inhibition above about 70%; inactive = the rest.

Assays:
[1] = NCI Yeast Anticancer Drug Screen. Data for the rad50 strain (AID 155);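 note: 0% = growth of vehicle-only cultures of the same strain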; settings: S. cerevisiae rad50 strain growth inhibition; at 50.0 µM; stronger effect = higher value
In short: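 Genetically altered yeast (DNA repair pathway); compound treatment; growth inhibition vs vehicle ctrl.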

[2] = NCI Yeast Anticancer Drug Screen. Data for the mec2-1 strain (AID 157); settings: S. cerevisiae mec2-1 strain, at 50.0 µM, stronger effect = higher value
In short: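 mec2-1 yeast strain, carrying an alteration in DNA damage repair or cell cycle control, was exposed to compounds; growth inhibition was measured relative to vehicle-treated controls.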

[3] = NCI Yeast Anticancer Drug Screen. Data for the sgs1 mgt1 strain (AID 161);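 note: 0% = growth of cultures given vehicle only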; settings: S. cerevisiae sgs1 mgt1 strain, at 50.0 µM, stronger effect = higher value
In short: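 Compounds are added to genetically altered yeast, and growth is compared with cultures given vehicle alone to give percent inhibition.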

[4] = NCI Yeast Anticancer Drug Screen. Data for the cln2 rad14 strain (AID 165);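 note: 0% = growth equal to vehicle treated cultures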; settings: S. cerevisiae cln2 rad14 strain, at 50.0 µM, stronger effect = higher value
In short: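 Yeast carrying cln2 and rad14 alterations (cell cycle control and DNA damage repair) were exposed to compounds. Growth inhibition was measured against vehicle-treated controls.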

[5] = NCI Yeast Anticancer Drug Screen. Data for the bub3 strain (AID 167); settings: S. cerevisiae bub3 mutant strain, at 50.0 µM, stronger effect = higher value
In short: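 Yeast carrying a defined mutation is treated with each compound, and growth is compared with that of vehicle-exposed cells to give inhibition.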

[6] = NCI Yeast Anticancer Drug Screen. Data for the mlh1 rad18 strain (AID 175); settings: S. cerevisiae mlh1 rad18 strain growth inhibition; at 50.0 µM; stronger effect = higher value
In short: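 Growth inhibition of the yeast strain was measured after compound exposure and expressed relative to vehicle-treated controls. The strain carries defined defects in DNA damage repair.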

SMILES	growth inhibition [1]	growth inhibition [2]	growth inhibition [3]	growth inhibition [4]	growth inhibition [5]	growth inhibition [6]
COc1nc(NC2OC(COC(C)=O)C(OC(C)=O)C(OC(C)=O)C2OC(C)=O)c(C(=O)CCl)c(=O)[nH]1 (configuration not stated)	3.75%	6.5%	8.45%	-0.4%	-2.2%	13.7%
O=C1c2ccccc2C(=O)N1/N=[N+](\[O-])N1Cc2ccccc2C1	18.4%	27.9%	24.1%	-18.2%	7.65%	28.2%
Cc1ccc(S(=O)(=O)N(N)CCC#N)cc1	7.3%	4.55%	14.8%	-24.1%	-10.1%	14.6%
Cc1nc(N)c(N=O)c(=O)[nH]1	13.2%	8.75%	14.2%	9.5%	10.9%	7.35%
Cc1ccc(NC(=O)CSc2nnc(Cc3ccccc3)o2)cc1	-15.4%	-4.35%	-18.5%	-20.1%	-3.65%	-25.6%
CCC(=O)OCCCCC1CCCO1 (configuration not stated)	9.35%	5.4%	2.25%	2.75%	12.3%	4.4%
CC1(C)C2CCC(CCOC(=O)COc3ccc(Cl)cc3)C1C2 (configuration not stated)	-9.45%	5.5%	12.1%	-44.2%	3.15%	12.6%
NS(=O)(=O)c1ccc(N=Cc2ccccc2)cc1	0.4%	-1.35%	12.6%	5.45%	15.2%	10.1%
CCCC(O)c1ccccc1C (configuration not stated)	17.6%	13.9%	1.4%	-17.2%	4.6%	12.1%
COc1ccc(C2c3cc4c(cc3OC(C)(O)C2C)OCO4)c(OC)c1OC (configuration not stated)	3.45%	5.7%	-1.4%	-9.25%	-5.1%	18.9%
O=C(COc1ccc(Cl)cc1)Nc1cccc([N+](=O)[O-])c1	2.55%	17.1%	2.45%	-5.7%	18.9%	6.7%
CCS(=O)(=O)/C=C(\C(=O)c1ccccc1)c1ccccc1	83.1% (active)	93.5% (active)	94% (active)	47.2%	89.8% (active)	93.3% (active)
Cc1ccc(N2N=S=CC2=O)cc1	40.7%	11.3%	37.5%	13.4%	20.3%	34%
[N-]=[N+]=NC1CCOC(n2cnc3c(N)ncnc32)C1O (configuration not stated)	-2.05%	-3.95%	5.55%	-33.5%	-4.6%	1.85%
CC1(C)OC(=O)C(=Cc2ccc(-c3ccccc3[N+](=O)[O-])o2)C(=O)O1	3.05%	6.25%	31%	23.6%	29.5%	26.6%
CC1C2(c3ccccc3)C(C(=O)c3ccccc3)NC(c3ccccc3)C12c1ccccc1 (configuration not stated)	46%	6.35%	28.2%	18.9%	2.2%	34.6%
COc1ccc(N2NC(c3ccccc3)(c3ccccc3)C(C)C2=O)cc1 (configuration not stated)	48.2%	17.1%	40.4%	5.2%	51.2%	40.1%
C=CCNc1ccc(C)cc1	16.5%	-8.15%	20.1%	13.4%	-5%	20.4%
CCCCCCOC(=O)NC1c2ccccc2Oc2ccccc21	-0.35%	7.15%	10.1%	-7.2%	7.45%	3.15%
CNc1ccc(C(=O)O)cc1C(F)(F)F	-0.35%	-1.45%	-6%	0.65%	-32.6%	8.85%
CC(=O)N/C(=C/c1ccccc1)C(=O)NC(C)(C)C	-13.1%	-6.15%	-9.85%	-4.25%	1.2%	0.05%

SMILES	growth inhibition [1]	growth inhibition [2]	growth inhibition [3]	growth inhibition [4]	growth inhibition [5]	growth inhibition [6]
CC(=O)C(CCN(C)C)c1ccc2c(c1)CCc1ccccc1-2 (configuration not stated)	13.3%	5.65%	19.4%	-8.45%	13.3%	27.6%
Cc1ccc(NC(=S)N2CCCCC2C)cc1C (configuration not stated)	17.9%	11.7%	12.7%	3.1%	16.6%	-6.15%
CCCCCCC1(/C=C/c2ccc(Cl)c(Cl)c2)OCCCO1	6.15%	12.2%	12.6%	-1.55%	3.2%	8.1%
O=c1cc(C=Nc2ccc(-c3csc(-c4ccccc4)n3)cc2)[nH]c(=S)[nH]1	97.2% (active)	91.2% (active)	97.7% (active)	97.2% (active)	96.5% (active)	98% (active)
c1ccc(C2Nc3ccccc3C3OCCCC23)cc1 (configuration not stated)	2.35%	-4.3%	9.8%	-9.4%	-20.6%	1.7%
Nc1ccc(S(=O)(=O)NNc2nc(N3CCCCC3)nc(N3CCCCC3)n2)cc1	-1.3%	1.95%	10.2%	7.9%	-11.7%	-5%
COc1cccc2cc(-c3c[nH]c4ccccc34)c(=O)oc12	1%	11.2%	11.2%	7%	1.65%	0.75%
COc1ccc(COC(=O)NC2CCCCC2)cc1OC	2.5%	19.9%	25.1%	-9.95%	37%	45.9%
COc1ccc(/C=C/c2ccc3ccccc3[n+]2C)cc1OC	32%	4.55%	32.6%	21.3%	0.7%	15.9%
OCc1ccc(O)c(CO)n1	-8.85%	-26.3%	-3.35%	5.4%	-20.6%	7.55%
O=c1oc2ccccc2c2c1Sc1ccccc1N2	-0.95%	-22%	17%	12.8%	2.05%	-9.1%
O=C(O)c1ccnc(-c2ccc(Cl)cc2)c1	5.5%	5.75%	-1.65%	-17.2%	-16.8%	9.05%
O=C(O)c1ccc(CS(=O)(=O)c2ccccc2C(=O)O)cc1	9%	-0.6%	2.05%	15.8%	5.6%	20.2%
COc1ccc2c(c1)C1(C)CCC(=O)C(C)=C1CC2 (configuration not stated)	17.9%	-3.95%	22.9%	7.75%	14.8%	14.4%
O=C(c1ccccc1)c1cc(Cl)ccc1N1C(=O)C=CC1=O	99.2% (active)	99.7% (active)	99.7% (active)	99.2% (active)	99% (active)	99.5% (active)
CCC(CC)COC(=O)c1ccccc1C(=O)OCC(CC)CC	-18.9%	-33.3%	-0.35%	3.6%	-2.75%	-16%
COC(=O)C1c2ccccc2CC(=O)N1N (configuration not stated)	-2.7%	-8.5%	-20.6%	8.25%	7.05%	9.15%
O=C1c2ccccc2C2(O)Oc3cccc(O)c3C12O (configuration not stated)	6.45%	4.55%	-2%	-14.9%	2.85%	49.9%
O=C(CC(O)(C(F)(F)F)C(F)(F)F)C(CCCl)C(O)(C(F)(F)F)C(F)(F)F (configuration not stated)	17.6%	18.9%	41.6%	21.4%	8.05%	38.8%
CCOC(=O)c1nc(C)oc1C(=O)OCC	0.85%	-12.9%	-14.6%	-13.9%	-7.3%	-3.85%
CC(=O)Nc1cc2cc(NC(=O)C(Cl)(Cl)Cl)ccc2oc1=O	-24.3%	-17.4%	-4.65%	0.55%	-11.7%	-24.6%
